Rows were chosen to be rich in hits. Some 11% of all compounds tested hit in one or more screens of this group.
L3MBTL1 block – inhibitors of human L3MBTL1 | hit rate 0.66% among 230,000 | Q9Y468 | AlphaScreen L3MBTL1–H3K9me1 peptide binding | AID 485360 | Potency, µM (top dose mostly 57.1 µM), without a hit: at the top dose activity, negative = inhibition, usual class: inhibitors; further: on the % scale 0 is the no-effect control and ±100 the full control effect; nearly all actives have a fitted effect of over 60% in size
Target sequence (Q9Y468 whole entry, looked up): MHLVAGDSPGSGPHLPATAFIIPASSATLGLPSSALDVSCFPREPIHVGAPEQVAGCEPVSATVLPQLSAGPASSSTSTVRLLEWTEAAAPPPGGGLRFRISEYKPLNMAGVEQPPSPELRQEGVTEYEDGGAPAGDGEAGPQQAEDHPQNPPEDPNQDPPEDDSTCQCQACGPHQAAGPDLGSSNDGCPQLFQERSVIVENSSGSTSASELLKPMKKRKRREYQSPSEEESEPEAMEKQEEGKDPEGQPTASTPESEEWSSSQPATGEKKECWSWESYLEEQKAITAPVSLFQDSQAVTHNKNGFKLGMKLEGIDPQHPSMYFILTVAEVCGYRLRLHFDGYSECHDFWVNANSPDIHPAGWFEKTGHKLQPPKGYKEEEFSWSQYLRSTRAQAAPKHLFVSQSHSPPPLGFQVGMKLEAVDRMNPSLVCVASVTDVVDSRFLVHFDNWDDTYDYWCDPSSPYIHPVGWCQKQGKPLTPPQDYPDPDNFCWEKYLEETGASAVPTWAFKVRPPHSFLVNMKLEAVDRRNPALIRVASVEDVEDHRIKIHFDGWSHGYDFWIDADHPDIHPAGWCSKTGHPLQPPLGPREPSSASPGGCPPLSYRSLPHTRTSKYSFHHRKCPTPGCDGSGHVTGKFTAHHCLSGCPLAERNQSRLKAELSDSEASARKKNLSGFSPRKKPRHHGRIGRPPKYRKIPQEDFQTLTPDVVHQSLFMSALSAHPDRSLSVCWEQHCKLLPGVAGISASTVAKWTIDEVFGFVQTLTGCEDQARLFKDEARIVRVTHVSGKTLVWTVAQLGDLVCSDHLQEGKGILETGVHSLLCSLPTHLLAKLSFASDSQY
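L3MBTL1 (50 nM) pre-complexed 30 min with biotinylated H3(1-15)K9me1 peptide (75 nM), then compounds added for 30 min at room temperature; AlphaScreen streptavidin donor/nickel chelate acceptor beads (10 ug/mL final) read after 30 min dark incubation.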
G9a inh – blocks human histone lysine methyltransferase G9a | hit rate 8.8% among 350,000 | Q96KQ7 | G9a H3K9 monomethylation, AlphaScreen, 2 h | Potency, µM (highest dose often 102 µM), without a hit: at the top dose activity, negative = inhibition, actives largely listed as inhibitors | AID 504332; further: on the % scale 0 is the no-effect control and ±100 the full control effect; nearly all actives have a fitted effect of over 75% in size
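Chemiluminescent proximity detection of H3K9 monomethylation, read after 10 min bead incubation in the dark. Reaction: 20 nM G9a, 500 nM biotin-H3K9 peptide, 20 uM SAM cofactor, 2 h, room temperature, following 15 min enzyme-compound preincubation.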
HP1b chromo inh – blocks HP1-beta chromodomain binding to methylated histone tails. P83916. AlphaScreen HP1-beta / biotin-H3K9me3 peptide binding. Potency, µM (top dose mostly 114 µM), inactives show top-dose activity change, negative = inhibition, most hits filed as inhibitors. hit rate 0.56% among 390,000. AID 540317; further: nearly all actives have a fitted effect of over 70% in size
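AlphaScreen: HP1-beta (50 nM) preformed 30 min with biotin-H3(1-18)K9me3 peptide (50 nM) in PBS pH 7.4, 0.01% Tween-20. Compound added for 30 min at RT, then streptavidin donor/nickel chelate acceptor beads (10 ug/mL) for 30 min.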
BAZ2B inh – inhibitors of human BAZ2B bromodomain | AlphaScreen BAZ2B-H3K14Ac peptide displacement | Q9UIF8 | Potency, µM (series often up to 114 µM), without a hit: at the top dose activity change, negative = inhibition, most hits filed as inhibitors | hit rate 4.4% among 360,000; further: on the % scale 0 is the no-effect control and ±100 the full control effect; nearly all actives have a fitted effect of over 60% in size
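Protein-peptide AlphaScreen: BAZ2B 50 nM, b-H3K14Ac 50 nM, 1x PBS pH 7.4 + 0.01% Tween-20. Preincubation 30 min RT; cpd 30 min RT (top 110 uM); beads 20 min RT, light-protected.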
JMJD2A Tudor – JMJD2A Tudor domain (human) inhibition; O75164; AlphaScreen JMJD2A-Tudor / H3K4me3 peptide binding; Potency, µM (doses to about 114 µM), for the others: at the highest dose activity change, negative = inhibition, hits mostly inhibitors; hit rate 4.4% among 390,000; AID 504339; further: on the % scale 0 is the no-effect control and ±100 the full control effect; nearly all actives have a fitted effect of over 50% in size
Numbers without * were called inactive; ? = inconclusive; · = no result shown; ! = a repeat was not active; [ ] = remark or other dose. The call rests on the fitted dose curve; in most records, active means well fitted inhibition curve with a large enough effect; inconclusive means small, poorly fitted or top-dose-only effect; inactive means no such curve, though single readings can be large or run the other way. Potency means the concentration at half of the fitted maximal effect.

SMILES	L3MBTL1 block	G9a inh	HP1b chromo inh	BAZ2B inh	JMJD2A Tudor
C[C@@H](O)C1NC(=O)[C@H](CCCCN)NC(=O)c2cc([N+](=O)[O-])cc(I)c2NCCC[C@@H](C(N)=O)NC1=O (some centres undefined)	0%	50µM*	27%	-32%	-25%
COc1ccccc1NC(=O)C1=C(C)Nc2nc(-c3ccco3)nn2C1c1cccc(C)c1 (centres undefined)	·	17%[59 µM]	19%	-15%	-20%
Cc1ccccc1C(=O)NC(=S)Nc1ccc(N2CCOCC2)cc1	-23%	45µM*	?	?	?
COc1cccc(N2CCN(C(=O)Cn3nc(C)n4c(cc5c(OC)cccc54)c3=O)CC2)c1	·	6%[59 µM]	20%	-1%	-7%
Cc1cc2ccccc2n1CCNC(=O)C1CC1	-1%	71µM*	-8%	-2%	?
CSC1=C(C#N)C(c2ccccc2)C(C(C)=O)=C(C)N1 (centres undefined)	5%	3%	60%	-12%	11%
COc1cc(C2NC(=O)N(C)C3=C2C(=O)N(c2ccccc2)C3)ccc1O (centres undefined)	·	2%[59 µM]	34%	-16%	-9%
CC(=O)C1=C(C)NC(SCc2ccc(C#N)cc2)=C(C#N)C1c1ccco1 (centres undefined)	4%	?	34%	-33%	20µM*
COc1ccc(NC(=O)c2c(NCc3ccc(N(C)C)cc3)sc3c2CCC3)cc1	·	11µM*	?	32µM*	56µM*
COc1ccc(N2C(=S)NC3N2C(=S)NC3(C)c2ccccc2)cc1 (centres undefined)	-3%	28µM*	12%	?	-23%
COC(=O)c1ccc(N2OC3(C)C=CC2CC3)cc1 (centres undefined)	-1%	45µM*	15%	10%	-8%
CCOC(=O)C1=C(Cn2cnc3ccccc32)NC(=O)NC1c1ccc(Cl)cc1 (centres undefined)	·	-27%[59 µM]	23%	-23%	-3%
CCCCN1C(=O)/C(=C2\SC(N3CCCCC3)=NC2=O)c2ccccc21	?	16µM*	16µM*	-84%	56µM*
CCc1cccc(C)c1NC(=O)Cn1ccn(-c2cccc(OC)c2)c(=O)c1=O	·	-3%[59 µM]	27%	2%	6%
Cc1c(C(=O)O)oc2c1-c1nn(Cc3ccccc3Cl)cc1CC2	·	?	7%	?	-28%
COc1ccc(C2CC(=O)Oc3c(C(CCN4CCOCC4)c4cc(OC)c(OC)c(OC)c4)c(OC)cc(OC)c32)cc1 (centres undefined)	·	?	9%	-37%	?
O=c1[nH]cnc2c1sc(=S)n2-c1ccccc1	10%	2.2µM*	-36%	6%	89µM*
COc1cc2c(cc1OC)C(O)C(O)(CO)C(C(=O)O)C2c1cc(OC)c(OC)c(OC)c1 (centres undefined)	·	·	10%[57 µM]	·	-1%
CC(Oc1cccc(Cl)c1)C(=O)Nc1ccncc1 (centres undefined)	46%	·	26%	-13%	-13%
CCOC(=O)c1c(NC(=O)C2CCCO2)sc(C)c1C (centres undefined)	17%	-1%	18%	-4%	-16%
O=C(Nc1cc(C2CC2)nn1-c1ccccc1)c1ccc(F)cc1	7%	·	41%	·	-19%
CC(=O)c1ccc(C(=O)Nc2sc3c(c2C(N)=O)CCN(Cc2ccccc2)C3)cc1	-2%	?	·	-28%	·
CCCCN(CC)C(=O)CSc1nc2c(sc3ccccc32)c(=O)n1CCc1ccccc1	·	2%[59 µM]	52%	0%	-7%
Cn1cccc1/C=C1\SC(=S)N(NC(=O)c2ccccc2)C1=O	-12%	?	?	40µM*	?
O=C(NC1CC(=O)N(c2ccc(F)cc2)C1)c1cc2ccccc2o1 (centres undefined)	·	3%[59 µM]	44%	-2%	-9%
SMILES	L3MBTL1 block	G9a inh	HP1b chromo inh	BAZ2B inh	JMJD2A Tudor
CCSc1nc2c([nH]1)c(=O)n(C)c(=S)n2C	·	·	?	·	5µM*
O=C(Nc1ccc(C(F)(F)F)cc1)C1=NN(C2CCS(=O)(=O)C2)C(=O)CC1 (centres undefined)	10%	-2%[59 µM]	6%	-5%	-18%
Oc1ccc2c(ccc3[nH]cnc32)c1	3%	50µM*	20%	-28%	-8%
CCn1c(CN2CCC(C)CC2)nc2cc(NC(=O)c3cccc([N+](=O)[O-])c3)ccc21	·	3%[59 µM]	44%	-8%	56µM*
O=C(Nc1nnc(N2CCCC2)s1)Nc1cc(F)ccc1F	·	-32%[59 µM]	2%	-9%	-19%
CCc1ccc(CNC(=O)C(CC)n2ccc3cc(S(=O)(=O)N4CCCCC4)ccc32)cc1 (centres undefined)	·	-21%[59 µM]	28%	-8%	3%
COC(=O)C1=C(C)NC2=C(C(=O)c3ccccc32)C1c1cccc(OC)c1 (centres undefined)	·	50µM*	-2%	-37%	-23%
Cn1nnnc1Sc1ncnc2scc(-c3ccc(S(C)(=O)=O)cc3)c12	·	·	·	·	-5%

Screens as filed in PubChem.
